Assay results taken from PubChem BioAssay (NCATS).
Where “and” joins values, the source holds several entries; their conditions need not be identical. Equal values may be shown once. Unmarked numbers belong to inactive results. Results filed as inconclusive are left out. A call without a number means that no potency is given here. The source holds several records for some structures; these can differ, active in one and inactive in another. Calls of active or inactive are those of the source. Unless noted, calls follow the shape of the dose curve; as a rule, active = well fitted curve in the direction sought with a large enough effect; inconclusive = small, poorly fitted or top-dose-only effect, or another doubt; inactive = no such curve, though single readings can be large; an effect the other way counts as inactive or inconclusive.

Key:
C33A = assay: Primary qHTS to identify gynecologic anti-cancer compounds using libraries of approved drugs and bioactive compounds (AID 1345084); conditions: Gynecologic cancer cell panel viability, ATPlite luminescence, 48 h; series mostly up to 57.5 µM; also: nearly all actives have a fitted effect of over 55% in size; also: potency is read from the fitted curve at half-maximal effect
Method in brief: (§1)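 Cells, 1,000 per well, plated 16 h, then exposed 48 h at 37 C to compounds. Viability by ATPlite luminescence after 15 min at room temperature.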

CAOV3 = assay: as above; conditions: Gynecologic cancer cell panel viability, ATPlite luminescence, 48 h; series mostly up to 57.5 µM
Method in brief: as §1

CASKI = assay: as above; conditions: Gynecologic cancer cell panel viability, ATPlite luminescence, 48 h; series mostly up to 57.5 µM
Method in brief: as §1

Es-2 = assay: as above; conditions: Gynecologic cancer cell panel viability, ATPlite luminescence, 48 h; series mostly up to 57.5 µM
Method in brief: as §1

HeLa = assay: as above; conditions: Gynecologic cancer cell panel viability, ATPlite luminescence, 48 h; series mostly up to 57.5 µM
Method in brief: as §1

Hek293T = assay: as above; conditions: Gynecologic cancer cell panel viability, ATPlite luminescence, 48 h, control line for the selectivity index; series mostly up to 57.5 µM
Method in brief: as §1

JEG-3 = assay: as above; conditions: Gynecologic cancer cell panel viability, ATPlite luminescence, 48 h; series mostly up to 57.5 µM
Method in brief: as §1

OV90 = assay: as above; conditions: Gynecologic cancer cell panel viability, ATPlite luminescence, 48 h; series mostly up to 57.5 µM
Method in brief: as §1

PA-1 = assay: as above; conditions: Gynecologic cancer cell panel viability, ATPlite luminescence, 48 h; series mostly up to 57.5 µM
Method in brief: as §1

SKOV3 = assay: as above; conditions: Gynecologic cancer cell panel viability, ATPlite luminescence, 48 h; series mostly up to 57.5 µM
Method in brief: as §1

Tov-21-G = assay: as above; conditions: Gynecologic cancer cell panel viability, ATPlite luminescence, 48 h; series mostly up to 57.5 µM
Method in brief: as §1

Tov112D = assay: as above; conditions: Gynecologic cancer cell panel viability, ATPlite luminescence, 48 h; series mostly up to 57.5 µM
Method in brief: as §1

[1] = Drug repurposing screens with cells derived from glioblastoma tumor samples (AID 1345199); conditions: GBM patient neurospheres viability, ATP luminescence, 48 h; for Potency: tumour line A; also: potency is read from the fitted curve at half-maximal effect; as to all read-outs here: nearly all actives have a fitted effect of over 40% in size
Method in brief: (§2)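 Primary testing used CD133+ neurospheres from four GBM patients, seven concentrations, 48 h exposure and ATP-based viability; confirmation added three slower-growing patient lines.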

UISO = assay: qHTS assay to identify novel small-molecules to repurpose for Merkel cell carcinoma treatment (AID 1296009); conditions: MCC and control cell lines, CellTiter-Glo viability, 72 h; series mostly up to 46 µM; also: nearly all actives have a fitted effect of over 60% in size; also: potency is read from the fitted curve at half-maximal effect
Method in brief: (§3)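 Luminescence from CellTiter-Glo, read 10 min after addition at room temperature, reported viability following a 72 hr, 37 degree celsius treatment with NPC or MIPE compounds in titration; values normalized to plate controls.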

WaGa = assay: as above; conditions: MCC and control cell lines, CellTiter-Glo viability, 72 h; series mostly up to 46 µM
Method in brief: as §3

astro = assay: Drug repurposing screens with cells derived from glioblastoma tumor samples (AID 1345199); conditions: viability, ATP luminescence, 48 h; series mostly up to 45.9 µM; also: nearly all actives have a fitted effect of over 40% in size; also: potency is read from the fitted curve at half-maximal effect
Method in brief: as §2

MKL-2 = assay: qHTS assay to identify novel small-molecules to repurpose for Merkel cell carcinoma treatment (AID 1296009); conditions: MCC and control cell lines, CellTiter-Glo viability, 72 h; series mostly up to 46 µM; also: nearly all actives have a fitted effect of over 60% in size; also: potency is read from the fitted curve at half-maximal effect
Method in brief: as §3

[2] = molecular target: Nuclear receptor subfamily 1 group I member 2 (Rattus norvegicus) (UniProt Q9R1A7); assay: qHTS assay for small molecule activators of the rat pregnane X receptor (rPXR) signaling pathway (AID 651751; call rule not given here); conditions: rPXR reporter cells, luciferase (One-Glo), 24 h
Sequence of Nuclear receptor subfamily 1 group I member 2 (Rattus norvegicus) (Q9R1A7 whole entry, looked up): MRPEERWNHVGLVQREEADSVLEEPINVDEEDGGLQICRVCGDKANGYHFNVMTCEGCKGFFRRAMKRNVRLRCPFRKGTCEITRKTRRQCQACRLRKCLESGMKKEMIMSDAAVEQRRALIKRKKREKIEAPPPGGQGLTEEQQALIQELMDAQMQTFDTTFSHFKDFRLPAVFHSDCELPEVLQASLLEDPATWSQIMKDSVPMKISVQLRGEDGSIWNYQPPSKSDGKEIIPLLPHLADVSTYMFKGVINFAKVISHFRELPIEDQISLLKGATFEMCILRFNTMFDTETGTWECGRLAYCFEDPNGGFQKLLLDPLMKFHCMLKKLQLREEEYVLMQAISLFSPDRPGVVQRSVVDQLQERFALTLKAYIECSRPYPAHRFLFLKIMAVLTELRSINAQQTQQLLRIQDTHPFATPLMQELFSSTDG

NIH3T3 = assay: qHTS assay to identify novel small-molecules to repurpose for Merkel cell carcinoma treatment (AID 1296009); conditions: MCC and control cell lines, CellTiter-Glo viability, 72 h; at 44.8 µM (top of the series) unless noted; also: nearly all actives have a fitted effect of over 60% in size; also: potency is read from the fitted curve at half-maximal effect
Method in brief: as §3

[3] = at 45.9 µM (top of the series), tumour line B
[4] = at 45.9 µM (top of the series), tumour line D

SMILES: C[C@]12CC[C@H](O)CC1=CC[C@@H]1[C@@H]2CC[C@]2(C)C(=O)CC[C@@H]12
- Potency (C33A): inactive
- Potency (CAOV3): inactive
- Potency (CASKI): inactive
- Potency (Es-2): inactive
- Potency (HeLa): 14.1 µM (active)
- Potency (Hek293T): inactive
- Potency (JEG-3): inactive
- Potency (OV90): inactive
- Potency (PA-1): inactive
- Potency (SKOV3): inactive
- Potency (Tov-21-G): inactive
- Potency (Tov112D): inactive
- activity, negative = cell killing [1, 3]: -4.02%
- Potency [1]: 22.4 µM (active)

SMILES: CC(Cc1ccccc1)NCCCCl (stereo not given)
- Potency (UISO): inactive
- Potency (WaGa): inactive
- Potency (C33A): inactive
- Potency (CASKI): inactive
- Potency (Es-2): inactive
- Potency (HeLa): inactive
- Potency (Hek293T): inactive
- Potency (JEG-3): inactive
- Potency (OV90): inactive
- Potency (PA-1): inactive
- Potency (SKOV3): inactive
- Potency (Tov-21-G): inactive
- Potency (Tov112D): inactive

SMILES: COc1ccc2c(C(=O)c3ccc(Cl)cc3)c(C)n(CC(=O)O)c2c1
- Potency (UISO): 26.6 µM (active)
- Potency (C33A): inactive
- Potency (CAOV3): inactive
- Potency (CASKI): inactive
- Potency (Hek293T): inactive
- Potency (JEG-3): inactive
- Potency (OV90): inactive
- activity, negative = cell killing [1, 3]: -15.8%
- activity, negative = cell killing [1, 4]: -19.1%
- Potency (astro): inactive

SMILES: CN1C(=O)[C@@H](NC(=O)c2cc3ccccc3[nH]2)N=C(c2ccccc2)c2ccccc21
- Potency (MKL-2): inactive
- Potency (WaGa): inactive
- Potency (C33A): inactive
- Potency (HeLa): inactive
- Potency (Hek293T): inactive
- Potency (JEG-3): inactive
- Potency (PA-1): inactive
- Potency (Tov-21-G): inactive
- Potency (Tov112D): inactive
- activity, negative = cell killing [1, 3]: 8.15%
- activity, negative = cell killing [1, 4]: -1.15%
- Potency (astro): inactive

SMILES: C#C[C@]1(O)CC[C@H]2[C@@H]3CCC4=CC(=O)CCC4=C3C=C[C@@]21CC
- Potency (C33A): inactive
- Potency (CAOV3): inactive
- Potency (CASKI): inactive
- Potency (Es-2): inactive
- Potency (HeLa): inactive
- Potency (Hek293T): inactive
- Potency (JEG-3): inactive
- Potency (OV90): inactive
- Potency (PA-1): inactive
- Potency (SKOV3): inactive
- Potency (Tov-21-G): inactive
- Potency (Tov112D): inactive
- activity, negative = cell killing [1, 3]: -22.9%
- activity, negative = cell killing [1, 4]: -22%
- Potency [1]: 10 µM (active)

SMILES: C=CC[C@]1(O)CC[C@H]2[C@@H]3CCC4=CC(=O)CCC4=C3C=C[C@@]21C
- Potency (UISO): inactive
- Potency (CAOV3): inactive
- Potency (CASKI): inactive
- Potency (Es-2): inactive
- Potency (HeLa): inactive
- Potency (Hek293T): inactive
- Potency (JEG-3): inactive
- Potency (PA-1): inactive
- Potency (Tov-21-G): inactive
- Potency (Tov112D): inactive
- activity, negative = cell killing [1, 3]: -12.5%
- Potency [1]: 17.8 µM (active)

SMILES: NC1(c2ccccc2)CCCCC1
- Potency (UISO): inactive
- Potency (CASKI): inactive
- Potency (Es-2): inactive
- Potency (Hek293T): inactive
- Potency (JEG-3): inactive
- Potency (OV90): inactive
- Potency (PA-1): inactive
- Potency (Tov-21-G): inactive
- activity, negative = cell killing ([1]; at 91.6 µM (top of the series), tumour line B): -7.4%
- Potency [1]: 63.1 µM (active)
- Potency (astro): inactive

SMILES: CCC(=O)C(CCN(C)C)(c1ccccc1)c1ccccc1
- Potency (UISO): inactive
- Potency (C33A): inactive
- Potency (CAOV3): inactive
- Potency (CASKI): inactive
- Potency (Es-2): inactive
- Potency (HeLa): inactive
- Potency (Hek293T): inactive
- Potency (JEG-3): inactive
- Potency (OV90): inactive
- Potency (PA-1): inactive
- Potency (SKOV3): inactive
- Potency (Tov-21-G): inactive
- Potency (Tov112D): inactive

SMILES: COc1cc(CC(C)N)c(OC)cc1Br (stereo not given)
- Potency (MKL-2): 3.18 µM (active)
- Potency (WaGa): 50.4 µM (active)
- Potency (Es-2): inactive
- Potency (HeLa): 25.1 µM (active)
- Potency (JEG-3): inactive
- Potency (OV90): inactive
- Potency (Tov112D): inactive
- activity, negative = cell killing [1, 3]: -9.73%
- activity, negative = cell killing ([1]; at 108 µM (top of the series), tumour line B): -15.6%
- Potency [1]: 35.5 µM (active) and 12.6 µM (active)
- Potency (astro): inactive

SMILES: O=C(NC(=O)c1c(F)cccc1F)Nc1cc(Cl)c(OC(F)(F)C(F)C(F)(F)F)cc1Cl (stereo not given)
- Potency (UISO): inactive
- Potency (WaGa): inactive
- Potency (C33A): inactive
- Potency (CAOV3): inactive
- Potency (CASKI): inactive
- Potency (Es-2): inactive
- Potency (HeLa): inactive
- Potency (JEG-3): inactive
- Potency (OV90): inactive
- Potency (PA-1): inactive
- Potency (Tov-21-G): inactive
- Potency (Tov112D): inactive
- activity, negative = cell killing [1, 3]: -8.74%
- activity, negative = cell killing [1, 4]: -27.5%
- Potency [1]: 7.94 µM (active)
- Potency (astro): inactive
- max response [2]: 0.749%

SMILES: C=CCOC(Cn1ccnc1)c1ccc(Cl)cc1Cl (stereo not given)
- Potency (WaGa): inactive
- Potency (C33A): inactive
- Potency (CAOV3): inactive
- Potency (CASKI): inactive
- Potency (Es-2): inactive
- Potency (Hek293T): inactive
- Potency (JEG-3): inactive
- Potency (Tov-21-G): inactive
- Potency (Tov112D): inactive
- activity, negative = cell killing [1, 3]: -23.6%
- activity, negative = cell killing [1, 4]: -33.6%
- Potency [1]: 20 µM (active)

SMILES: CC[C@H]1C[C@H]2[C@@H]3CCC4=CC(=O)CC[C@@H]4[C@H]3CC[C@]2(C)[C@H]1O
- Potency (UISO): inactive
- Potency (WaGa): inactive
- Potency (CASKI): inactive
- Potency (Es-2): inactive
- Potency (JEG-3): inactive
- Potency (OV90): inactive
- Potency (Tov-21-G): inactive
- Potency (Tov112D): inactive
- Potency [1]: 10 µM (active)
- Potency (astro): inactive

SMILES: CC(CC(C#N)(c1ccccc1)c1ccccc1)N(C)C (stereo not given)
- Potency (WaGa): 43.3 µM (active)
- Potency (C33A): inactive
- Potency (CASKI): inactive
- Potency (Es-2): inactive
- Potency (HeLa): inactive
- Potency (Hek293T): inactive
- Potency (JEG-3): inactive
- Potency (PA-1): inactive
- Potency (Tov-21-G): inactive
- Potency (Tov112D): inactive
- Potency (astro): inactive

SMILES: CC(C)[N+](C)(CCC(C(N)=O)(c1ccccc1)c1ccccc1)C(C)C
- outcome (NIH3T3): inactive
- Potency (UISO): inactive
- Potency (WaGa): 23.7 µM (active)
- Potency (CAOV3): inactive
- Potency (CASKI): inactive
- Potency (Es-2): inactive
- Potency (HeLa): inactive
- Potency (Hek293T): inactive
- Potency (JEG-3): inactive
- Potency (PA-1): inactive
- Potency (SKOV3): inactive
- Potency (Tov-21-G): inactive
- Potency (Tov112D): inactive
- activity, negative = cell killing ([1]; at 21.2 µM (top of the series), tumour line B): -18%
- activity, negative = cell killing ([1]; at 21.2 µM (top of the series), tumour line D): -25.8%
- Potency (astro): inactive

SMILES: CCC(OC(C)=O)C(CC(C)NC)(c1ccccc1)c1ccccc1 (stereo not given)
- Potency (UISO): 49.1 µM (active)
- Potency (CAOV3): 39.8 µM (active)
- Potency (HeLa): 31.6 µM (active)
- Potency (Tov-21-G): inactive

SMILES: C[C@H](N)[C@H](O)c1ccc(O)c(O)c1
- Potency (UISO): inactive
- Potency (WaGa): inactive
- Potency (C33A): inactive
- Potency (CASKI): inactive
- Potency (JEG-3): inactive
- Potency (SKOV3): 25.1 µM (active)
- activity, negative = cell killing [1, 3]: -8.55%
- activity, negative = cell killing [1, 4]: -15.2%
- Potency (astro): inactive
